Our source for the Potency and outcome values is PubChem BioAssay (Tox21).

Test [1] concerns the target Retinoic acid receptor RXR-alpha (Homo sapiens) (UniProt P19793). Nature of the test: qHTS assay to identify small molecule agonists of the RXR signaling pathway (AID 1159527; calls by dose curve; also: nearly all actives have a fitted effect of over 35% in size; also: potency is read from the fitted curve at half-maximal effect). The method in brief: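 GeneBLAzer RXR-alpha-UAS-bla HEK 293T cells in medium with 2% charcoal-stripped FBS, pre-incubated 5 hr at 37 C, then exposed to compounds 16 hr. Beta-lactamase reporter read by FRET substrate, 2 hr room temperature, 460/530 nm emission.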
Background: In qHTS, concentration-response curves come from the screen itself.

Test [2] can be described thus: qHTS assay to identify small molecule agonists of the RXR signaling pathway - cell viability counter screen (AID 1159529). Also: series mostly up to about 77 µM; nearly all actives have a fitted effect of over 50% in size. The method in brief: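 RXR-alpha-UAS-bla HEK 293T cells in medium with 2% charcoal-stripped FBS were preincubated 5 hr, then exposed to compounds for 16 hr at 37 C. Viability was read as CellTiter-Glo luminescence after 30 min at room temperature.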

Test [3] is described as follows: qHTS assay to identify small molecule antagonists of the retinoid acid receptor (RAR) signaling pathway - cell viability counter screen (AID 1159551). Also: nearly all actives have a fitted effect of over 35% in size. In a few lines:
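C3RL4 RARE-luciferase cells, 1,000/well, incubated overnight, then dosed with compound plus 1 uM retinol (final). After 6 hr at 37 C, viability read by CellTiter-Glo ATP luminescence following 30 min at room temperature.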

Test [4] in a line: qHTS assay to identify small molecule antagonists of the retinoic acid receptor (RAR) signaling pathway (AID 1159552; also: nearly all actives have a fitted effect of over 50% in size). In a few lines:
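RARE-luc C3RL4 cells; cpds + 1 uM (final) retinol, 6 hr, 37 C/5% CO2; luciferase reagent, 30 min RT, luminescence readout. Inhibitors of retinol-driven signal scored.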

The nature of test [5]: qHTS assay to identify small molecule agonists of the retinoic acid receptor (RAR) signaling pathway (AID 1159553). Also: potency is read from the fitted curve at half-maximal effect. In a few lines:
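C3RL4 RARE-luciferase cells were seeded at 1,000/well and grown overnight at 37 C, then exposed to compounds for 6 hr at 37 C, 5% CO2. Luciferase reagent was added and luminescence was read after 30 min at room temperature.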

A short description of test [6]: qHTS assay to identify small molecule antagonists of the estrogen related receptor (ERR) signaling pathway from Tox21 library - cell viability counter screen (AID 1224834). Also: nearly all actives have a fitted effect of over 30% in size. Also: potency is read from the fitted curve at half-maximal effect. The method in brief: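 ERR reporter cells, 2,000 per well, rested 6 h, then exposed to compound in DMSO for 17.5 hours at 37 C. Viability read as fluorescence after 30 min with CellTiter-Fluor.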

In test [7] the target is Luciferin 4-monooxygenase (Photinus pyralis) (UniProt P08659). Nature of the test: qHTS assay to identify small molecule inhibitors of firefly luciferase (AID 1224835). Also: nearly all actives have a fitted effect of over 25% in size. Also: potency is read from the fitted curve at half-maximal effect. In a few lines:
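Biochemical qHTS: compounds run as interplate titrations against purified firefly enzyme, with D-luciferin and ATP each at its KM concentration. Light output recorded by CCD imaging.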

A short description of test [8]: qHTS assay to identify small molecule agonists of the constitutive androstane receptor (CAR) signaling pathway - cell viability counter screen (AID 1224836). Also: series mostly up to about 92 µM; nearly all actives have a fitted effect of over 45% in size. In a few lines: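 HepG2 cells stably carrying hCAR and a CYP2B6-2.2kb reporter were plated 4 h, then given compounds at 15 concentrations plus PK11195 (final 0.75 uM). After 23 h at 37 C, viability was read by CellTiter-Fluor fluorescence.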

A short description of test [9]: qHTS assay to identify small molecule antagonists of the constitutive androstane receptor (CAR) signaling pathway - cell viability counter screen (AID 1224837). Also: series mostly up to about 92 µM; nearly all actives have a fitted effect of over 45% in size. In a few lines: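 HepG2 cells stably carrying hCAR and CYP2B6-2.2kb reporter, stimulated with 50 nM CITCO and compounds at 15 concentrations for 23 h at 37 C. Viability measured by CellTiter-Fluor fluorescence.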

The target in test [10] is Nuclear receptor subfamily 1 group I member 3 (Homo sapiens) (UniProt Q14994). Nature of the test: qHTS assay to identify small molecule antagonists of the constitutive androstane receptor (CAR) signaling pathway (AID 1224838). Also: nearly all actives have a fitted effect of over 40% in size. The method in brief: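 HepG2 cells stably carrying hCAR and a CYP2B6-2.2kb luciferase reporter, seeded 4 hrs before compound (15 concentrations). Stimulated with 50 nM CITCO for 24 hr at 37 C. ONE-Glo luminescence read after 30 min at room temperature.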
Chain of Nuclear receptor subfamily 1 group I member 3 (Homo sapiens) (Q14994 whole entry, looked up): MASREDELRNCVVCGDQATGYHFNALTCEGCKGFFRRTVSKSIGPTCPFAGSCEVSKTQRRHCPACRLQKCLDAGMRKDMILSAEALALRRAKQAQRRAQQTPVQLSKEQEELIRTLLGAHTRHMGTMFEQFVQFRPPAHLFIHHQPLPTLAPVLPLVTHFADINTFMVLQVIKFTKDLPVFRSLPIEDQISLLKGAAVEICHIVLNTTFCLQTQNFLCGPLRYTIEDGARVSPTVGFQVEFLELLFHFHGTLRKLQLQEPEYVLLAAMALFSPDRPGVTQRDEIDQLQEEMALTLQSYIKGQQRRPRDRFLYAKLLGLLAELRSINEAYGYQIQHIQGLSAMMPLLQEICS

The target is the same in test [11]. The test is described as follows: qHTS assay to identify small molecule agonists of the constitutive androstane receptor (CAR) signaling pathway (AID 1224839). Also: series mostly up to about 92 µM; nearly all actives have a fitted effect of over 15% in size. The method in brief: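 HepG2 cells stably expressing hCAR and a CYP2B6-2.2kb luciferase reporter were treated with compounds at 15 concentrations plus 0.75 uM PK11195 (final) for 24 h at 37 C; luminescence was read after ONE-Glo addition.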

Test [12] is described as follows: qHTS assay to identify small molecule antagonists of the estrogen related receptor signaling pathway with the pleiotropic PPARgamma coactivator (PGC) from Tox21 10K library - cell viability counter screen (AID 1224840; active = well fitted cell-killing curve with a large enough effect in the repeat runs, not every such curve was filed as active; also: nearly all actives have a fitted effect of over 40% in size; also: potency is read from the fitted curve at half-maximal effect). In a few lines: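 PGC/ERR cells (2,000/well) plated 6 h, then compound-treated for 17.5 h at 37 C. Viability measured by CellTiter-Fluor fluorescence after 30 min at 37 C, multiplexed with the pathway assay.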

Test [13] deals with Thyrotropin receptor (Homo sapiens) (UniProt P16473). The test is described as follows: qHTS assay to identify small molecule agonists of the thyroid stimulating hormone receptor (TSHR) signaling pathway (AID 1224843; calls by dose curve; also: nearly all actives have a fitted effect of over 45% in size). The method in brief:
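TSHR-HEK293 cells in agonist mode, 30 min room-temperature step, then cAMP measured by competitive HTRF (cAMP-d2 with anti-cAMP cryptate) after 1 h at room temperature. Tested at 15 concentrations in triplicate.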

A short description of test [14]: qHTS assay to identify small molecule agonists of the estrogen related receptor signaling pathway with the pleiotropic PPARgamma coactivator (PGC) from Tox21 10K library (AID 1224842). Also: nearly all actives have a fitted effect of over 15% in size. The method in brief:
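PGC/ERR reporter cell line, 2,000 cells per well, incubated 6 h at 37 C before 23 nL compound in DMSO was added. After 18 h at 37 C, One-Glo luminescence read following 30 min at room temperature.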

“And” between values parts separate entries of the source, which are not always exact repeats. Equal entries are not always repeated. Results filed as inconclusive are left out. The source holds several records for some structures; these can differ, active in one and inactive in another. The source made the active and inactive calls. Unless noted, calls follow the shape of the dose curve; as a rule, active = well fitted curve in the direction sought with a large enough effect in the repeat runs; inconclusive = weak or mixed curves; inactive = no such curve, though single readings can be large; an effect the other way counts as inactive or inconclusive.

Chain of Thyrotropin receptor (Homo sapiens) (P16473 whole entry, looked up): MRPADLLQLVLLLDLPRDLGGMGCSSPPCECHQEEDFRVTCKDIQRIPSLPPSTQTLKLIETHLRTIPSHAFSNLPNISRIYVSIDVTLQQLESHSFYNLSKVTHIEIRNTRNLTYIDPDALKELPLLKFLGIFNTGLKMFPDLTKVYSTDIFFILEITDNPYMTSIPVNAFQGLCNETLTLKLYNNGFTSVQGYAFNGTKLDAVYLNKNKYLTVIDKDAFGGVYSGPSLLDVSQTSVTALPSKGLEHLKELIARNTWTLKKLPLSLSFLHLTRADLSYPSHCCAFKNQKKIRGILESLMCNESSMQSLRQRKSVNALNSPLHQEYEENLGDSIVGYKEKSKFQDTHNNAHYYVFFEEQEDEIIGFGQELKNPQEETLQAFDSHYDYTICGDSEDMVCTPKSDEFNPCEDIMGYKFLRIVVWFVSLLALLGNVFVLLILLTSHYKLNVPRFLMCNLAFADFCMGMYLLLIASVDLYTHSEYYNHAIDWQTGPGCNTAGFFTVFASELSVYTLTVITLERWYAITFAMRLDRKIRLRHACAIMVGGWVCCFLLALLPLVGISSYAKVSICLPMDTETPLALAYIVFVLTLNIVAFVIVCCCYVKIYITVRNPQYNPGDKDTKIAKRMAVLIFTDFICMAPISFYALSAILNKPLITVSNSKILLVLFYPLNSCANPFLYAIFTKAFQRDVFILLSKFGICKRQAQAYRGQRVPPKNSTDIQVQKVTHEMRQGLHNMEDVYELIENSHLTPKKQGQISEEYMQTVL
Chain of Retinoic acid receptor RXR-alpha (Homo sapiens) (P19793 whole entry, looked up): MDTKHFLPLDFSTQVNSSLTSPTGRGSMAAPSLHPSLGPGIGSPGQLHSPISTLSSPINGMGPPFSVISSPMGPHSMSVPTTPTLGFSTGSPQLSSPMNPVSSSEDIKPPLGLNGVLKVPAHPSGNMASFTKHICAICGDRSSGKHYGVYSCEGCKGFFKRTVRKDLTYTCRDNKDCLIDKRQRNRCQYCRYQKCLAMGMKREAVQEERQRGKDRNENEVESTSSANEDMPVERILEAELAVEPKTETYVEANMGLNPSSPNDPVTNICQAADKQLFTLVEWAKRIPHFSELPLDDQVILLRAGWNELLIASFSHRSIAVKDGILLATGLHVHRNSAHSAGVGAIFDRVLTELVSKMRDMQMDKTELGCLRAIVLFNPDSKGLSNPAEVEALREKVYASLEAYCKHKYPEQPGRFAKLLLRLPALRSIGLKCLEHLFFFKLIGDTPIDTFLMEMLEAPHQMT
Chain of Luciferin 4-monooxygenase (Photinus pyralis) (P08659 whole entry, looked up): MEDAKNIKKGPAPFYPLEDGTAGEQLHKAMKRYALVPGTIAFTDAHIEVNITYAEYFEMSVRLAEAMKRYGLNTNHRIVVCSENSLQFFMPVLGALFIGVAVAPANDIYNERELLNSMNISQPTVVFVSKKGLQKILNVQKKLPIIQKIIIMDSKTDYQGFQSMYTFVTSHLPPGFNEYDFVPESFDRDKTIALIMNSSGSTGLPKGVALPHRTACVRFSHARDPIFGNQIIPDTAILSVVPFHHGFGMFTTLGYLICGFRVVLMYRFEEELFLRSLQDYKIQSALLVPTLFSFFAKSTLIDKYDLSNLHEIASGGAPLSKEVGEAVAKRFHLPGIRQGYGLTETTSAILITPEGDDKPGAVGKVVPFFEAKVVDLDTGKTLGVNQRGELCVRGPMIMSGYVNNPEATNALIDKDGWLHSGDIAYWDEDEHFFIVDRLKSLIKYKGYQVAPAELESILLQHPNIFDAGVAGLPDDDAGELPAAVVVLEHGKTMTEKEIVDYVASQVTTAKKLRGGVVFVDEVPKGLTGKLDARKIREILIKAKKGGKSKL

For the compound `O=C/C=C/c1ccccc1`, the Potency result in test [1], in test [4], in [6], in test [8], in test [9] and in test [10] was “inactive” throughout. For the same compound, the Potency result in [11], in test [12] and in test [13] was “inactive” throughout. Also, the compound was called inactive in [2] and in test [3]. Moreover, the Potency result was “inactive and 34.4 µM (active)” in test [5]; “inactive and 44.8 µM (active)” in [7].

Consider `Cc1cc(O)ccc1Cl`, for which the Potency result in test [1] was “inactive and 12.3 µM (active)”. Moreover, the compound was called inactive in test [2] and in test [3]. In addition, the Potency entry in test [4], in test [5], in test [6], in test [7], in test [8] and in test [9] was “inactive” each time. The Potency entry in test [12], in [14] and in test [13] was “inactive” throughout.

With `Cc1cc(Cl)ccc1OC(C)C(=O)O` (configuration not stated), the Potency result in [1], in test [4], in test [5], in test [6], in [7] and in [8] was “inactive” in each case. Besides, the Potency result in test [9], in test [11] and in test [12] was “inactive” throughout. The call in [2] and in [3] was inactive.

Regarding `Cc1cccc(C)c1N`, the Potency result in test [1], in test [4], in test [5], in [6], in test [7] and in test [8] was “inactive” each time. Further, the Potency result in test [9] and in test [12] was “inactive” each time. The call in [2] and in test [3] was inactive.

For the compound `C=C(C)C(=O)OCC(CC)CCCC` (configuration not stated), the Potency result in test [1], in [4], in test [5], in test [7], in test [8] and in test [9] was “inactive” in each case. The Potency result in test [14] was “inactive”. In addition, the compound was classed as inactive in [2] and in test [3]. Besides, the Potency is 55.5 µM (active) and inactive in test [6]; 39.3 µM (active) and inactive in [12].

In the case of `COC(C)(C)CCCC(C)C/C=C/C(C)=C/C(=O)OC(C)C` (configuration not stated), the Potency entry in [1], in test [4], in [5], in test [6], in test [7] and in test [8] was “inactive” each time. Also, the Potency result in test [9], in test [10], in [11], in test [12], in test [14] and in test [13] was “inactive” throughout. The compound was classed as inactive in [2] and in test [3].

As for `N#Cc1cccc(C#N)c1`, the Potency entry in test [1], in [4], in [5], in test [6], in [7] and in test [8] was “inactive” each time. The Potency entry in [9], in test [10], in [11], in test [12] and in [13] was “inactive” throughout. For the same compound, the compound was called inactive in test [2] and in [3].

In the case of `CCOC(=O)CC(SP(=O)(OC)OC)C(=O)OCC` (configuration not stated), the Potency entry in test [1], in test [4], in test [5], in [6], in test [7] and in test [8] was “inactive” each time. In addition, the Potency result in test [9], in test [10], in test [11], in test [12] and in test [13] was “inactive” throughout. The compound was classed as inactive in test [2] and in test [3].

With `CN(C)CCC#N`, the Potency entry in [1], in test [4], in test [5], in [6], in test [7] and in [8] was “inactive” in each case. For the same compound, the Potency result in test [9] and in test [12] was “inactive” in each case. For the same compound, the result in test [2] and in test [3] was inactive.

Take `O=P1(NCCCl)OCCCN1CCCl` (configuration not stated): the Potency entry in test [1], in test [4], in test [5], in test [6], in test [7] and in test [8] was “inactive” throughout. Further, the Potency entry in test [9], in test [10], in test [12] and in test [14] was “inactive” each time. Further, the compound was called inactive in test [2] and in test [3].

Take `CCCCC(CC)C(=O)Cl` (configuration not stated): the Potency entry in test [1], in test [4], in test [5], in [6], in test [7] and in test [8] was “inactive” each time. Further, the Potency result in test [9], in [10], in test [11], in test [12] and in test [13] was “inactive” each time. Besides, the compound was called inactive in [2] and in test [3].
